The values that follow come from PubChem BioAssay (NCATS).

Inconclusive results are not listed. A number with no mark means an inactive call. Active and inactive are the calls of the source. Calls come from the whole dose curve; as a rule, active = well fitted inhibition curve with a large enough effect; inconclusive = small, poorly fitted or top-dose-only effect; inactive = flat fitted curve, though single readings scatter.
Potency is the fitted concentration of half-maximal effect.

The first experiment deals with CP286. The experiment in a line: qHTS profiling for inhibitors of Plasmodium falciparum proliferation (AID 504749).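 For activity, negative = inhibition: 0% = DMSO vehicle and full inhibition = artemisinin control.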 Note: nearly all actives have a fitted effect of over 60% in size. The note with it: P. falciparum in erythrocytes, SYBR Green DNA, 72 h; series mostly up to 12.8 µM; activity, negative = inhibition: at the top concentration. A digest of the protocol: (§1)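 Fluorescence of SYBR Green-bound parasite DNA, read at 485/535 nm, served as the growth measure. Infected erythrocytes were cultured with compound 72 h; artemisinin (0.29 uM) and DMSO wells defined the normalization range.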
Take `CCO[C@H]1O[C@@H]([C@H](COCc2ccccc2)OCc2ccccc2)[C@@H](OCc2ccccc2)[C@H]1O`: the “activity, negative = inhibition” value was -4.48%.

For the molecule `COc1cc(N[C@@H](C)CCCN)c2ncccc2c1`, the Potency is 891 nM (active).

On to `C=Cc1c(C)c2cc3nc(cc4[nH]c(cc5nc(cc1[nH]2)C(C)=C5CCC(=O)O)c(CCC(=O)OC)c4C)[C@@]1(C)C3=CC=C(C(=O)OC)[C@H]1C(=O)OC` (tested in a mixture with another compound), for which the Potency was 4470 nM (active).

Regarding `CO[C@]1(NC(=O)[C@H](C(=O)O)c2ccc(O)cc2)C(=O)N2C(C(=O)O)=C(CSc3nnnn3C)CO[C@H]21`, the “activity, negative = inhibition” value is -0.0592%.

Consider `COc1ccc2c(c1)N(C[C@@H](C)CN(C)C)c1ccccc1S2`, for which the “activity, negative = inhibition” value is -14.7%.

For `CCC(C)(C)C(=O)O[C@@H]1C[C@H](C)C=C2C=C[C@H](C)[C@@H](CC[C@H]3C[C@@H](O)CC(=O)O3)[C@H]21`, the “activity, negative = inhibition” value is -5.77%.

As for `CC=C(/C(=C/C)c1ccc(O)cc1)c1ccc(O)cc1`, the “activity, negative = inhibition” value is -4.03%.

Consider `CC1(C)S[C@@H]2[C@H](NC(=O)[C@@H](N)c3ccccc3)C(=O)N2[C@H]1C(=O)O[C@H]1OC(=O)c2ccccc21`, for which the “activity, negative = inhibition” value is -0.801%.

A further experiment relates to CP291. Described as above. The note with it: P. falciparum in erythrocytes, SYBR Green DNA, 72 h; series mostly up to 12.8 µM; activity, negative = inhibition: at the top concentration. The gist of the method:
as §1
Regarding `CCO[C@H]1O[C@@H]([C@H](COCc2ccccc2)OCc2ccccc2)[C@@H](OCc2ccccc2)[C@H]1O`, the “activity, negative = inhibition” value is -4.39%.

As for `COc1cc(N[C@@H](C)CCCN)c2ncccc2c1`, the Potency is 1810 nM (active).

As to `C=Cc1c(C)c2cc3nc(cc4[nH]c(cc5nc(cc1[nH]2)C(C)=C5CCC(=O)O)c(CCC(=O)OC)c4C)[C@@]1(C)C3=CC=C(C(=O)OC)[C@H]1C(=O)OC` (tested in a mixture with another compound), the “activity, negative = inhibition” value is -15.8% [at 28.7 µM].

For `O=C(OC[C@@H](O)CO)c1ccccc1Nc1ccnc2cc(Cl)ccc12`, the “activity, negative = inhibition” value was -7.76%.

Regarding `CO[C@]1(NC(=O)[C@H](C(=O)O)c2ccc(O)cc2)C(=O)N2C(C(=O)O)=C(CSc3nnnn3C)CO[C@H]21`, the “activity, negative = inhibition” value is -0.413%.

For `COc1ccc2c(c1)N(C[C@@H](C)CN(C)C)c1ccccc1S2`, the “activity, negative = inhibition” value is -13.5%.

Consider `CCC(=O)[C@@]1(C)[C@H](C)C[C@@H]2[C@@H]3CCC4=CC(=O)C=C[C@@]4(C)[C@H]3[C@H](O)C[C@]21C`, for which the “activity, negative = inhibition” value is -2.74%.

On to `CCC(C)(C)C(=O)O[C@@H]1C[C@H](C)C=C2C=C[C@H](C)[C@@H](CC[C@H]3C[C@@H](O)CC(=O)O3)[C@H]21`, for which the “activity, negative = inhibition” value was -4.42%.

As to `CC=C(/C(=C/C)c1ccc(O)cc1)c1ccc(O)cc1`, the “activity, negative = inhibition” value was 4.19%.

In the case of `CC1(C)S[C@@H]2[C@H](NC(=O)[C@@H](N)c3ccccc3)C(=O)N2[C@H]1C(=O)O[C@H]1OC(=O)c2ccccc21`, the “activity, negative = inhibition” value is 5.77%.

The subject of another experiment is CP297. The experiment is described as above. As to conditions: P. falciparum in erythrocytes, SYBR Green DNA, 72 h; series mostly up to 12.8 µM; activity, negative = inhibition: at the top concentration. A digest of the protocol: as §1
On to `CCO[C@H]1O[C@@H]([C@H](COCc2ccccc2)OCc2ccccc2)[C@@H](OCc2ccccc2)[C@H]1O`, for which the “activity, negative = inhibition” value is -7.9%.

For `COc1cc(N[C@@H](C)CCCN)c2ncccc2c1`, the Potency was 3610 nM (active).

`C=Cc1c(C)c2cc3nc(cc4[nH]c(cc5nc(cc1[nH]2)C(C)=C5CCC(=O)O)c(CCC(=O)OC)c4C)[C@@]1(C)C3=CC=C(C(=O)OC)[C@H]1C(=O)OC` (tested in a mixture with another compound): the “activity, negative = inhibition” value is -14.8% [at 28.7 µM].

`O=C(OC[C@@H](O)CO)c1ccccc1Nc1ccnc2cc(Cl)ccc12`: the “activity, negative = inhibition” value is 0.596%.

As for `CO[C@]1(NC(=O)[C@H](C(=O)O)c2ccc(O)cc2)C(=O)N2C(C(=O)O)=C(CSc3nnnn3C)CO[C@H]21`, the “activity, negative = inhibition” value is 3.82%.

In the case of `COc1ccc2c(c1)N(C[C@@H](C)CN(C)C)c1ccccc1S2`, the “activity, negative = inhibition” value was -9.93%.

For `CCC(=O)[C@@]1(C)[C@H](C)C[C@@H]2[C@@H]3CCC4=CC(=O)C=C[C@@]4(C)[C@H]3[C@H](O)C[C@]21C`, the “activity, negative = inhibition” value was -3.95%.

Take `CCC(C)(C)C(=O)O[C@@H]1C[C@H](C)C=C2C=C[C@H](C)[C@@H](CC[C@H]3C[C@@H](O)CC(=O)O3)[C@H]21`: the “activity, negative = inhibition” value is -1.74%.

As for `CCN(CC)[C@@H](C)CN1c2ccccc2Sc2ccccc21`, the “activity, negative = inhibition” value is -13.9%.

As for `CC=C(/C(=C/C)c1ccc(O)cc1)c1ccc(O)cc1`, the “activity, negative = inhibition” value is 5.16%.

Consider `CC1(C)S[C@@H]2[C@H](NC(=O)[C@@H](N)c3ccccc3)C(=O)N2[C@H]1C(=O)O[C@H]1OC(=O)c2ccccc21`, for which the “activity, negative = inhibition” value was 0.11%.

In a further experiment the test system is CP305. Described as above. As to conditions: P. falciparum in erythrocytes, SYBR Green DNA, 72 h; series mostly up to 12.8 µM; activity, negative = inhibition: at the top concentration. The gist of the method: as §1
For the molecule `CCO[C@H]1O[C@@H]([C@H](COCc2ccccc2)OCc2ccccc2)[C@@H](OCc2ccccc2)[C@H]1O`, the “activity, negative = inhibition” value was -8.6%.

On to `COc1cc(N[C@@H](C)CCCN)c2ncccc2c1`, for which the Potency was 1810 nM (active).

Consider `C=Cc1c(C)c2cc3nc(cc4[nH]c(cc5nc(cc1[nH]2)C(C)=C5CCC(=O)O)c(CCC(=O)OC)c4C)[C@@]1(C)C3=CC=C(C(=O)OC)[C@H]1C(=O)OC` (tested in a mixture with another compound), for which the “activity, negative = inhibition” value is -22.8% [at 28.7 µM].

Turning to `O=C(OC[C@@H](O)CO)c1ccccc1Nc1ccnc2cc(Cl)ccc12`, the “activity, negative = inhibition” value is -3.5%.

Consider `CO[C@]1(NC(=O)[C@H](C(=O)O)c2ccc(O)cc2)C(=O)N2C(C(=O)O)=C(CSc3nnnn3C)CO[C@H]21`, for which the “activity, negative = inhibition” value is -0.0636%.

Turning to `COc1ccc2c(c1)N(C[C@@H](C)CN(C)C)c1ccccc1S2`, the “activity, negative = inhibition” value was -8.69%.

Turning to `CCC(=O)[C@@]1(C)[C@H](C)C[C@@H]2[C@@H]3CCC4=CC(=O)C=C[C@@]4(C)[C@H]3[C@H](O)C[C@]21C`, the “activity, negative = inhibition” value is -2.14%.

For `CCC(C)(C)C(=O)O[C@@H]1C[C@H](C)C=C2C=C[C@H](C)[C@@H](CC[C@H]3C[C@@H](O)CC(=O)O3)[C@H]21`, the “activity, negative = inhibition” value is -0.691%.

As for `CCN(CC)[C@@H](C)CN1c2ccccc2Sc2ccccc21`, the “activity, negative = inhibition” value was -25.4%.

In the case of `CC=C(/C(=C/C)c1ccc(O)cc1)c1ccc(O)cc1`, the “activity, negative = inhibition” value is 3.93%.

`CC1(C)S[C@@H]2[C@H](NC(=O)[C@@H](N)c3ccccc3)C(=O)N2[C@H]1C(=O)O[C@H]1OC(=O)c2ccccc21`: the “activity, negative = inhibition” value is 2.02%.
